PubChem BioAssay AID1159580 (chemical genetic matrix, 2015)
The whole screen tested about 5,500 compounds, of which about 2,000 (36%) were called active. Not shown: some 18% with an inconclusive outcome. Rule as the data show it: active = normalized growth mostly below about 0.91 (no sharp cut-off); inconclusive = no clear call, values can overlap the other calls; inactive = mostly above about 0.92. Some of the results follow.

Test: chemical genetic growth profiling, strain panel (AID 1159580);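 also: tested at 20 µM; growth read once vehicle control cultures reached saturation at 30 °C; 1 = growth at the plate median or of vehicle wells; lower values mean less growth of the strain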
Details: S. cerevisiae deletion strains, growth OD

Measured: normalized growth

CCOC(=O)C1C(c2ccc(Br)cc2)C(C(=O)OCC)C(O)(C(F)(F)F)NC1(O)C(F)(F)F (stereo unspecified)
inactive: locus YAR019C, strain CDC15, active compounds read low 0.999 | locus YBL105C, strain PKC1, active compounds read low 0.991 | locus YBR135W, strain CKS1, active compounds read low 1 | locus YBR136W, strain MEC1, active compounds read low 0.988 | locus YBR160W, strain CDC28, active compounds read low 0.999 | locus YDL017W, strain CDC7, active compounds read low 0.996 | locus YDL028C, strain MPS1, active compounds read low 0.999 | locus YDL101C, strain DUN1, active compounds read low 0.99 | locus YDL108W, strain KIN28, active compounds read low 1 | locus YDL132W, strain cdc53, active compounds read low 0.996 | locus YDL214C, strain PRR2, active compounds read low 0.961 | locus YDR052C, strain DBF4, active compounds read low 0.994 | locus YDR054C, strain cdc34, active compounds read low 0.992 | locus YDR226W, strain ADK1, active compounds read low 0.998 | locus YDR477W, strain SNF1, active compounds read low 0.994 | locus YER123W, strain YCK3, active compounds read low 0.917 | locus YER133W, strain GLC7, active compounds read low 0.969 | locus YFL009W, strain cdc4, active compounds read low 0.998 | locus YFL029C, strain CAK1, active compounds read low 0.994 | locus YFR003C, strain YPI1, active compounds read low 0.995 | locus YFR019W, strain FAB1, active compounds read low 0.878 | locus YFR028C, strain CDC14, active compounds read low 0.995 | locus YGR040W, strain KSS1, active compounds read low 0.99 | locus YGR052W, strain FMP48, active compounds read low 1 | locus YGR092W, strain DBF2, active compounds read low 0.993 | locus YHR030C, strain SLT2, active compounds read low 0.941 | locus YHR079C, strain IRE1, active compounds read low 0.981 | locus YHR082C, strain KSP1, active compounds read low 0.961 | locus YHR205W, strain SCH9, active compounds read low 0.91 | locus YIL147C, strain SLN1, active compounds read low 0.999 | locus YJL095W, strain BCK1, active compounds read low 0.97 | locus YJL128C, strain PBS2, active compounds read low 0.967 | locus YJL157C, strain FAR1, active compounds read low 0.975 | locus YJR016C, strain ILV3, active compounds read low 0.997 | locus YJR066W, strain TOR1 (second series), active compounds read low 0.943 | locus YJR066W, strain TOR1, active compounds read low 0.911 | locus YKL048C, strain ELM1, active compounds read low 0.986 | locus YKL067W, strain YNK1, active compounds read low 0.974 | locus YKL101W, strain HSL1, active compounds read low 1 | locus YKL193C, strain SDS22, active compounds read low 0.998 | locus YKL203C, strain TOR2, active compounds read low 1.03 | locus YLR113W, strain HOG1, active compounds read low 0.91 | locus YLR133W, strain CKI1, active compounds read low 0.97 | locus YLR403W, strain SFP1, active compounds read low 0.966 | locus YML070W, strain DAK1, active compounds read low 0.956 | locus YMR001C, strain CDC5, active compounds read low 0.987 | locus YMR205C, strain PFK2 (second series), active compounds read low 0.988 | locus YMR277W, strain FCP1, active compounds read low 0.996 | locus YNL006W, strain LST8, active compounds read low 0.999 | locus YNL020C, strain ARK1, active compounds read low 0.99 | locus YNL161W, strain CBK1, active compounds read low 0.999 | locus YNL183C, strain NPR1, active compounds read low 0.942 | locus YNL207W, strain RIO2, active compounds read low 0.996 | locus YNL222W, strain SSU72, active compounds read low 0.999 | locus YNL307C, strain MCK1 (second series), active compounds read low 0.969 | locus YOL078W, strain AVO1, active compounds read low 1 | locus YOL136C, strain PFK27, active compounds read low 0.947 | locus YOR061W, strain CKA2, active compounds read low 0.995 | locus YOR119C, strain RIO1, active compounds read low 1.01 | locus YOR231W, strain MKK1, active compounds read low 0.984 | locus YOR329C, strain SCD5, active compounds read low 0.995 | locus YPL031C, strain PHO85, active compounds read low 0.999 | locus YPL153C, strain RAD53, active compounds read low 0.989 | locus YPL204W, strain HRR25, active compounds read low 0.985 | locus YPL209C, strain IPL1, active compounds read low 0.996 | locus YPL256C, strain CLN2, active compounds read low 0.9 | locus YPR025C, strain CCL1, active compounds read low 0.997 | locus YPR106W, strain ISR1, active compounds read low 0.99 | locus YPR111W, strain DBF20, active compounds read low 0.99 | strain NNK1, active compounds read low 0.992 | strain TSCII, active compounds read low 0.998
